Laboratory results reported in PubChem BioAssay (NCI).
This is part of a sample that, as a whole, favours compounds with a hit. Of some 83,000 tested, about 20% had one in any assay.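 Compound tested at a single concentration for 48 hours in 96-well plates; a percent growth value below 10 was scored as active.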 Active and inactive are the calls of the source.

tested on: HCC-2998 colon; assay: NCI-60 one-dose screen, 48 h (100 = growth as untreated, 0 = no growth, -100 = all killed); conditions: 10 µM

| SMILES | growth |
| --- | --- |
| O=C(NO)c1ccc(-c2nc3ccc4[nH]ncc4c3c3c2CCCC3)cc1 | -67.4% (active) |
| O=C(CNc1nc(-c2ccccc2)cs1)Nc1ccc(Cl)cc1 | -94.6% (active) |
| COc1cc2c3c(n(CCCN4CCOCC4)c(=O)c2cc1OC)-c1nc2c(cc1C3=O)OCO2 | 37.7% (inactive) |
| Cc1ccc(/C=C/C(=O)c2ccc(NC(=O)CSc3nnc(-c4c[nH]c5ccccc45)n3-c3ccccc3)cc2)c(C)c1 | 74.1% (inactive) |
| O=C(CN1CCN(c2ncnc3c2cnn3-c2ccccc2)CC1)Nc1nncs1 | 59.7% (inactive) |
| CC(=O)Oc1ccccc1C(=O)Oc1ccc(C(=O)/C=C/c2ccncc2)cc1 | -14% (active) |
| O=C(NC(=S)N1CCN(c2ncnc3c2cnn3-c2ccccc2)CC1)c1ccc(Cl)cc1 | 82.6% (inactive) |
| C/C(=N\N=C\c1ccc(N(C)C)cc1)c1ccc2c(c1)Nc1ccccc1S2 | 54.4% (inactive) |
| COC(=O)C[C@](O)(CCCC(C)(C)O)C(=O)O[C@H]1C(OC)=C[C@@]23CCC(=O)N2CCc2cc4c(cc2[C@@H]13)OCO4 | 88% (inactive) |
| CN1CCN(Cc2ccc(NC(=O)c3cncc(C#Cc4cnc5ccc(N[C@H]6CCOC6)nn45)c3)cc2C(F)(F)F)CC1 | -96.4% (active) |
| CCOc1ccc(/C=N/NC(=O)Cn2nc(Cc3ccc([N+](=O)[O-])cc3)c3onc(C)c3c2=O)cc1 | 29% (inactive) |
| CN1CCN(c2ccc(C(=O)/C=C/c3ccc(OC(F)F)cc3)cc2)CC1 | -48.9% (active) |
| COc1ccc(C2N(c3ccc(Br)cc3)N=C(C(C)=O)N2[C@H]2[C@H](OC(C)=O)O[C@H](COC(C)=O)[C@@H](OC(C)=O)[C@@H]2OC(C)=O)cc1 (some centres undefined) | 75.4% (inactive) |
| CCOC(=O)C1=C(N)N(c2ccccc2)C2=C(C(=O)CC(C)(C)C2)C1c1ccc(Cl)cc1 (centres undefined) | 42.9% (inactive) |
| CCCn1c(=O)c2[nH]c(-c3ccc(OCc4nc5ccc(F)cc5[nH]4)cc3)nc2n(CCC)c1=O | 83.2% (inactive) |
| Cc1ccc(/C(CSc2nnc(-c3c[nH]c4ccccc34)n2-c2ccccc2)=N/O)cc1 | -41.9% (active) |
| CN1CCN(c2ccc(C(=O)/C=C/c3cc(C(F)(F)F)ccc3Cl)cc2)CC1 | -98.1% (active) |

| SMILES | growth |
| --- | --- |
| COc1ccc(C(=O)Nc2sc3c(c2C#N)CCC(=O)C3)cc1C(F)(F)F | 6.84% (active) |
| Cc1ccc(/C=C/C(=O)c2ccc(NC(=O)CSc3nnc(-c4c[nH]c5ccccc45)n3-c3ccccc3)cc2)cc1 | 83.8% (inactive) |
| COc1ccc(Nc2nc(N)n(Cc3cccc(Br)c3)n2)cc1 | -13.1% (active) |
| O=C1CCC(N2Cc3cc(NC(=O)COc4ccccc4)ccc3C2=O)C(=O)N1 (centres undefined) | 83.5% (inactive) |
| O=C(/C=C/Nc1ccccc1)c1ccc2c(c1)Nc1ccccc1S2 | 95.4% (inactive) |
| COc1cc2c(c(OC)c1OC)C(=O)CC(c1cccc(NC(=O)c3cccc(N)c3)c1)O2 (centres undefined) | 114% (inactive) |
| Cc1noc2c(Cc3ccc([N+](=O)[O-])cc3)nn(CC(=O)N/N=C/c3ccc(Br)cc3)c(=O)c12 | 91.9% (inactive) |
| COc1ccc(-c2nc(Nc3ccccc3S(N)(=O)=O)c3ccccc3n2)cc1 | 12% (inactive) |
| COc1cc(/C=C/C(=O)c2ccc(NC(=O)CSc3nnc(-c4c[nH]c5ccccc45)n3-c3ccccc3)cc2)cc(OC)c1OC | 23.8% (inactive) |
| O=C(CSc1nnc(-c2ccc3nc(-c4ccc(Cl)cc4)[nH]c3c2)o1)Nc1ccc(Br)cc1 | 28.9% (inactive) |
| Cc1ccn2c(C(=O)c3ccccc3)cc(-c3cc(-c4ccc(N(C)C)cc4)c(C#N)c(N)n3)c2c1 | 92% (inactive) |
| O=C1c2ccccc2C(=O)c2c1c(C(=O)c1ccc(Cl)cc1)n1c2ccc2c3ccccc3ccc21 | 116% (inactive) |
| Cn1c(O)c(N=Nc2nc(-c3cc4ccccc4oc3=O)cs2)c2cc(Br)ccc21 | 97.7% (inactive) |
| Cn1cc(-c2cc(N)n3nc(-c4c[nH]c5ccc(Br)cc45)cc3n2)c2cccnc21 | -97.8% (active) |
| COc1ccc2c3nc4cc(C)c(C)cc4nc3n(CCN(C)C)c2c1 | -56.1% (active) |
| O=C(CSc1nnc(-c2c[nH]c3ccccc23)n1-c1ccccc1)c1ccc(Br)cc1 | 31.7% (inactive) |
| OCc1[nH]nc2cc(Nc3ncc4ccc(Br)c(OC5CCC(O)CC5)c4n3)ccc12 (centres undefined) | -49% (active) |
